Assay [1] can be described thus: qHTS assay for measurement of the activity of small molecule inhibitors on Zika virus induced Caspase-3 activity in human astrocytoma cells (AID 1224859).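 Also: plate controls were ZIKV-infected untreated cells for no effect and uninfected cells for full effect.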 In a few lines:
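Readout is luminescence from Caspase-Glo 3/7 added after a 6 h ZIKV infection (2 FFU/cell) of compound-pretreated (1 h) SNB-19 cells; data expressed as % inhibition versus uninfected and infected wells.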
A general note: Quantitative high-throughput screening tests each substance at several concentrations.

Assay [2] can be described thus: qHTS assay to identify small molecule inhibitors of chordoma cells - UCH-1 (AID 1259355). Also: nearly all actives have a fitted effect of over 55% in size. Also: potency is read from the fitted curve at half-maximal effect. In a few lines:
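800 cells/well, overnight attach; compounds pinned at 15 concs, then auranofin/camptothecin/doxorubicin/rubitecan/topotecan combo added; 48hr 37 C, 5% CO2; CellTiter-Glo, 30min RT, luminescence.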

The nature of assay [3]: qHTS assay to identify small molecule inhibitors of chordoma cells - UCH-2 (AID 1259356). Also: % is scaled to controls: 0 for no effect and ±100 for the full control effect.
Assay [4] can be described thus: qHTS assay for cell viability of the p53RE-bla HCT-116 cell line (AID 743292). Also: nearly all actives have a fitted effect of over 55% in size. Also: potency is read from the fitted curve at half-maximal effect. In a few lines:
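After plating at 4,000 cells per well and a 5 h rest at 37 C, HCT-116 cells carrying p53RE-bla received test chemicals in DMSO. Sixteen hours later at 37 C, CellTiter-Glo was added and luminescence recorded following 30 min at room temperature.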

Assay [5] can be described thus: qHTS assay for measurement of the activity of small molecule inhibitors on Zika virus induced Caspase-3 activity in human iPSC derived neural progenitor cells (hNPCs) (AID 1224857). Also: % of control where 0% means no effect; nearly all actives have a fitted effect of over 65% in size. In a few lines: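 Quantitative HTS format: human iPSC neural progenitors, 1 h compound pretreatment, ZIKV 2 FFU/cell for 6 h at 37 C. Percent inhibition derived from luminescent caspase-3/7 signal between uninfected and infected controls.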

Assay [6] in a line: Natriuretic polypeptide receptor (hNpr1) antagonism - Pilot counterscreen GloSensor control cell line (AID 1347045; calls by dose curve; also: % is scaled to controls: 0 for no effect and ±100 for the full control effect). In a few lines: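 Control counterscreen: luciferase cGMP-biosensor HEK293 cells (no Npr1) received compound for 30 min at room temperature after GloSensor substrate loading. Luminescence was measured before and 20 min after soluble guanylyl cyclase activation by 50 uM nitroprusside.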
On the technique in general: The purpose of a counterscreen is to sort out artefacts and off-target activity.

The nature of assay [7]: P-glycoprotein substrates identified in KB-8-5-11 adenocarcinoma cell line, qHTS therapeutic library screen (AID 1346987). Also: nearly all actives have a fitted effect of over 65% in size. Also: potency is read from the fitted curve at half-maximal effect. In a few lines:
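Compounds are pinned in dose-response onto KB-8-5-11 cells (500 cells/well, colchicine-free medium) and left 72 h at 37 degree C. CellTiter-Glo luminescence then yields AC50 values.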

Assay [8] is described as follows: Identifying Small Molecule Inhibitors of Pancreatic Cancer Stem Cells (SN12C, Adherent) (AID 1259358).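 Also: cell survival measured after 48 h of compound exposure.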 In a few lines:
(§1)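 Pre-formed 14-day tumor spheroids or adherent cells dosed and incubated 48 h, 37C, 5% CO2. Viability assessed by CellTiter-Glo.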

A short description of assay [9]: Identifying Small Molecule Inhibitors of Pancreatic Cancer Stem Cells (SN12C, Spheroid) (AID 1259360).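 Also: 100% = DMSO-treated cells and 0% = wells without cells.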 In a few lines:
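Viability is scored by CellTiter-Glo luminescence 48 h after dosing, expressed as percent activity against vehicle and no-cell references. Spheroid formats rely on cells cultured 14 days in stem cell media beforehand.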

The nature of assay [10]: Identifying Small Molecule Inhibitors of Pancreatic Cancer Stem Cells (A278, Adherent) (AID 1259361).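 Also: 100% = DMSO-treated cells and 0% = cell-free media-only wells; nearly all actives have a fitted effect of over 35% in size.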 In a few lines: as §1
Assay [11] is described as follows: Identifying Small Molecule Inhibitors of Pancreatic Cancer Stem Cells (Panc1, Adherent) (AID 1259362).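 Also: compound exposure lasted 48 h before the viability read; plate controls were DMSO-treated cells for no effect and cell-free media wells for full effect.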 Particulars: Potency: viability. In a few lines: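 Cytotoxicity read by CellTiter-Glo luminescence after 48 h compound exposure at 37C; percent activity scaled between DMSO-treated cells and cell-free wells. Spheroid formats used cells pre-formed 14 days in stem cell media on hydrogel.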

The nature of assay [12]: P-glycoprotein substrates identified in KB-3-1 adenocarcinoma cell line, qHTS therapeutic library screen (AID 1346986). Also: nearly all actives have a fitted effect of over 60% in size. Conditions: KB-3-1 parental cells viability, CellTiter-Glo, 72 h; at 44.5 µM (top of the series) unless noted. In a few lines:
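Viability read by CellTiter-Glo after 72 h compound exposure in dose-response of KB-3-1 and KB-8-5-11 (P-gp-high) cells. Hits needed AC50 < 10 uM, >50% maximum response and curve class -1.1 to -2.4. Cherry-picks retested ± tariquidar, including pcDNA/MDR-19 HEK-293 pair.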

Values joined by “and” are separate entries in the source; they are usually repeats but may differ in a detail not shown here. Equal values may be shown once. A number with no mark means an inactive call. Records with an inconclusive call do not appear. Active and inactive are the calls of the source. Unless noted, calls follow the shape of the dose curve; as a rule, active = well fitted curve in the direction sought with a large enough effect; inconclusive = small, poorly fitted or top-dose-only effect, or another doubt; inactive = no such curve, though single readings can be large; an effect the other way counts as inactive or inconclusive.

Take `CN1[C@@H]2CC(OC(=O)[C@H](CO)c3ccccc3)C[C@H]1[C@@H]1O[C@@H]12` (stereo partly drawn): the compound was called inactive in [1] and in assay [3]. Besides, the Potency result in assay [2] was “inactive”.

Take `NC(=O)c1ncn([C@@H]2O[C@H](CO)[C@@H](O)[C@H]2O)n1`: the Potency result in [4] was “inactive”. In addition, the call in assay [5], in assay [1] and in [3] was inactive.

Consider `CN(C)CCCN1c2ccccc2Sc2ccc(Cl)cc21`, for which the Potency result in assay [4] is “inactive”. Besides, the compound was called inactive in assay [5], in [1], in assay [3] and in assay [6].

On to `CC(C)c1c(C(=O)Nc2ccccc2)c(-c2ccccc2)c(-c2ccc(F)cc2)n1CC[C@@H](O)C[C@@H](O)CC(=O)O`, for which the outcome in assay [5] and in assay [1] was inactive. In addition, the Potency entry in [7] is “inactive”.

As for `Cc1c(O)cccc1C(=O)N[C@@H](CSc1ccccc1)[C@H](O)CN1C[C@H]2CCCC[C@H]2C[C@H]1C(=O)NC(C)(C)C`, the Potency in assay [4] was 28.2 µM (active). Moreover, the call in assay [5], in [1] and in assay [3] was inactive.

For `C[C@]12CC[C@@H]3c4ccc(O)cc4CC[C@H]3[C@@H]1CCC2=O`, in assay [4], the Potency result was “inactive”. The compound was classed as inactive in [5], in assay [1] and in assay [6].

Consider `O=Cc1ccccc1C=O`, for which the compound was called inactive in assay [1] and in assay [3]. For the same compound, the Potency entry in [2] was “inactive”.

With `CC(CN(C)C)CN1c2ccccc2CCc2ccccc21` (stereo not drawn), the result in assay [5], in [1], in [3] and in assay [6] was inactive.

Consider `CC(=O)OCC(=O)[C@@]1(O)CC[C@H]2[C@@H]3CCC4=CC(=O)CC[C@]4(C)[C@H]3C(=O)C[C@@]21C`, for which the result in [5], in assay [1] and in assay [6] was inactive.

For `C[C@H](NC(CCc1ccccc1)C(=O)O)C(=O)N1CCC[C@H]1C(=O)O` (stereo partly drawn), the outcome in [5] and in assay [1] was inactive. Besides, in assay [7], the Potency entry is “inactive”.

On to `CCN(CC)CCNC(=O)c1c(C)[nH]c(/C=C2\C(=O)Nc3ccc(F)cc32)c1C`, for which, in [1], the outcome was inactive. The Potency result in [2] is “inactive”.

In the case of `Oc1cn2c(n1)Nc1ccc(Cl)c(Cl)c1C2`, the result in assay [1], in assay [3], in [8] and in assay [9] was inactive. The Potency result in assay [2] and in assay [11] was “inactive” in each case. Also, in assay [10], the IC50 (viability decrease) result is “inactive”. In addition, the Potency in [7] is 18.4 nM (active) and 20.6 nM (active).

`CC(C)NC[C@H](O)c1ccc(O)c(O)c1`: the compound was classed as inactive in assay [5], in assay [1] and in [6].

As for `CC1=C(/C=C/C(C)=C/C=C/C(C)=C/C(=O)O)C(C)(C)CCC1`, the Potency entry in assay [4] is “inactive”. Also, the result in assay [5], in [1] and in assay [3] was inactive.

For `CCCCN1CCCC[C@H]1C(=O)Nc1c(C)cccc1C`, the result in assay [1], in assay [3] and in [12] was inactive. The Potency result in [2] and in [7] was “inactive” throughout.

Take `CC(=O)Oc1ccc(C2(c3ccc(OC(C)=O)cc3)C(=O)Nc3ccccc32)cc1`: the compound was classed as inactive in assay [1]. The Potency in assay [2] is 3.55 µM (active) and 3.98 µM (active). The Potency entry in [7] was “inactive”.

With `C=CCn1c(=O)n([C@@H]2O[C@H](CO)[C@@H](O)[C@H]2O)c2nc(N)[nH]c(=O)c21`, the compound was called inactive in [1] and in [3]. In addition, the Potency entry in assay [2] and in [7] was “inactive” throughout.

`Nc1nc2c(ncn2CCC(CO)CO)c(=O)[nH]1`: the compound was classed as inactive in [1] and in [3]. Besides, the Potency entry in [2] and in assay [7] was “inactive” throughout.

On to `COc1ccccc1O`, for which the Potency result in assay [4], in assay [2] and in assay [7] was “inactive” each time. Also, the result in assay [1] and in [3] was inactive.

Consider `CCN(CC)C(C)CN1c2ccccc2Sc2ccccc21` (stereo not drawn), for which the compound was called inactive in assay [1], in assay [3] and in assay [6].

As for `Cc1ccc(C(C)C)cc2c(C)ccc1-2`, the call in [1] and in [3] was inactive. Moreover, the Potency entry in assay [2] and in assay [7] was “inactive” in each case.

As for `CNCCCC1c2ccccc2C=Cc2ccccc21`, the compound was called inactive in [1], in assay [3] and in [6].

Regarding `CCOC(CN1CCN(CC(C)C(=O)c2ccccc2)CC1)c1ccccc1` (stereo not drawn), the call in assay [1] and in assay [3] was inactive. In addition, the Potency result in assay [2] and in assay [7] was “inactive” throughout.

As to `CCCOC(=O)c1ccccc1`, the outcome in assay [1] and in assay [3] was inactive. For the same compound, the Potency result in assay [2] and in assay [7] was “inactive” in each case.

Take `CO/N=C(\C(=O)N[C@@H]1C(=O)N2C(C(=O)O)=C(CSc3nc(=O)c(O)nn3C)CS[C@H]12)c1csc(N)n1`: the compound was classed as inactive in assay [1] and in assay [3]. Besides, the Potency result in assay [2] and in assay [7] was “inactive” throughout.

Turning to `CC(=O)CCC(=O)O`, the result in assay [1] and in assay [3] was inactive. Besides, the Potency result in [2] and in [7] was “inactive” in each case.

With `CC(C)(C)C(=O)NCCCC(=O)O`, the call in assay [1] and in assay [3] was inactive. Moreover, the Potency result in [2] and in [7] was “inactive” throughout.

In the case of `O=C(CCCN1CCN(c2ccccn2)CC1)c1ccc(F)cc1`, the outcome in assay [1] and in assay [3] was inactive. Also, the Potency result in assay [2] and in [7] was “inactive” each time.

Turning to `N[C@@H](CSSC[C@H](N)C(=O)O)C(=O)O`, the activity change, negative = inhibition in assay [1] was 23% [at 0.568 µM]. Moreover, the Potency entry in [2] and in assay [7] was “inactive” throughout. In addition, the result in [3] was inactive.

As to `Nc1ncnc2c1ncn2[C@@H]1O[C@H](CO)[C@@H](O)[C@H]1O`, the compound was classed as inactive in assay [1], in [3] and in assay [6]. In addition, the Potency entry in assay [2] and in assay [7] was “inactive” in each case.

For the compound `Nc1ccc(S(=O)(=O)Nc2ccccc2)cc1`, the call in assay [1] and in [3] was inactive. The Potency entry in assay [2] and in assay [7] was “inactive” in each case.

On to `COc1ccc(S(=O)(=O)Nc2nnc(CC(C)C)s2)cc1`, for which the compound was called inactive in [1] and in [3]. The Potency result in [2] and in assay [7] was “inactive” each time.

In the case of `CC1CC(OC(=O)C(O)c2ccccc2)CC(C)(C)N1C` (stereo not drawn), the compound was called inactive in assay [1] and in assay [3]. Further, the Potency entry in [2] and in assay [7] was “inactive” each time.

`O=C(O)CN1C(=O)c2cccc3cccc(c23)C1=O`: the compound was classed as inactive in [1] and in assay [3]. Moreover, the Potency result in assay [2] and in assay [7] was “inactive” throughout.

`C=Cc1c(C)c2cc3[nH]c(cc4nc(cc5nc(cc1[nH]2)C(C)=C5CCC(=O)O)C(CCC(=O)O)=C4C)c(C)c3C=C`: the compound was called inactive in assay [1] and in assay [3]. The Potency entry in assay [7] was “inactive”.

As to `O=c1cc[nH]c(=O)[nH]1`, the result in assay [1] and in [3] was inactive. The Potency entry in assay [2] and in assay [7] was “inactive” in each case.

Regarding `OC[C@H]1O[C@@H](O[C@@H]2[C@@H](CO)O[C@](O)(CO)[C@H]2O)[C@H](O)[C@@H](O)[C@H]1O`, the call in assay [1] and in assay [3] was inactive. Further, the Potency result in assay [2] and in assay [7] was “inactive” throughout.

Consider `O=C(O)CC(O)C(=O)O` (stereo not drawn), for which the compound was classed as inactive in [1] and in assay [3]. Besides, the Potency result in [2] and in assay [7] was “inactive” each time.

With `CC(O)COc1ccccc1` (stereo not drawn), the Potency entry in assay [4], in [2] and in [7] was “inactive” in each case. The compound was classed as inactive in assay [1] and in assay [3].
